This passage reports outcome and AC50 results from PubChem BioAssay (EPA / NIEHS).

Test [1] is described as follows: ATG_M_32_CIS: Attagene CIS-FACTORIAL HepG2 Assay for M32 Transcription Factor (Internal Marker) (AID 2282949).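 Also: background control marker of the multiplexed CIS panel rather than a real target.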 The settings on record: HepG2 Attagene cis-factorial M32 reporter, mRNA; actives raise or lower the signal. The procedure, abridged:
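Using DMSO as baseline, bidirectional curve fits were applied to reporter mRNA signals. These came from transiently transfected HepG2 cells exposed for 24 h, with RNA analysed by RT-PCR, FAM primer extension, HpaI digestion and CE.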

The nature of test [2]: ATG_M_06_CIS: Attagene CIS-FACTORIAL HepG2 Assay for M06 Transcription Factor (Internal Marker) (AID 2282950). To be noted: HepG2 Attagene CIS-FACTORIAL M06 internal marker reporter; actives raise or lower the signal. In a few lines: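 Serves as a background control readout. Transfected HepG2 exposed to compounds for 24 h, then reporter transcripts quantified by fluorescent RT-PCR and capillary electrophoresis. Both directions fitted against DMSO baseline.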

Test [3] concerns the target Hepatocyte nuclear factor 6 (Homo sapiens) (UniProt Q9UBC0). Briefly: ATG_HNF6_CIS: Attagene CIS-FACTORIAL HepG2 Assay for human Hepatocyte Nuclear Factor 6 (HNF6) (AID 2282952). To be noted: HepG2 Attagene cis-factorial HNF6 reporter transcription; actives raise or lower the signal. In a few lines: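 Endogenous transcription factor activity in human HepG2 liver cells was captured through cis-regulated reporter constructs. After 24 h treatment, reporter mRNA was measured by RT-PCR with capillary electrophoresis, and activity was fitted in both directions relative to DMSO.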

The target in test [4] is Heat shock factor protein 1 (Homo sapiens) (UniProt Q00613). The experiment in a line: ATG_HSE_CIS: Attagene CIS-FACTORIAL HepG2 Assay for human Heat Shock Transcription Factor 1 (HSE) (AID 2282953). To be noted: HepG2 HSE cis-reporter, Attagene RNA transcription; actives raise or lower the signal. In a few lines:
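Endogenous transcription factor activity in transiently transfected HepG2, read as reporter mRNA by RT-PCR with fluorescent capillary electrophoresis after 24 h. Gain or loss of signal fitted versus DMSO baseline.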

Test [5] is described as follows: ATG_MRE_CIS: Attagene CIS-FACTORIAL HepG2 Assay for human Metal Responsive Element (MRE) (AID 2282954). To be noted: HepG2 MRE cis-reporter transcription, Attagene multiplex; actives raise or lower the signal. The procedure, abridged: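 RT-PCR/capillary electrophoresis readout of reporter mRNA, 24 h post-dosing, in HepG2 cells transfected with multiplexed cis-regulated reporter constructs. Gain or loss of signal fitted bidirectionally against DMSO baseline.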

In test [6] the target is Paired box protein Pax-6 (Homo sapiens) (UniProt P26367). The experiment in a line: ATG_Pax6_CIS: Attagene CIS-FACTORIAL HepG2 Assay for human Paired Box 6 (PAX6) (AID 2282956). The settings on record: HepG2 CIS-FACTORIAL PAX6 reporter transcription, RNA readout; actives raise or lower the signal. In a few lines: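 Read-out is reporter transcript level, measured by RT-PCR with fluorescent primer extension and capillary electrophoresis after 24 h dosing of transfected HepG2 cells. Activity in either direction fitted relative to DMSO control.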
Paired box protein Pax-6 (Homo sapiens), sequence (P26367 whole entry, looked up): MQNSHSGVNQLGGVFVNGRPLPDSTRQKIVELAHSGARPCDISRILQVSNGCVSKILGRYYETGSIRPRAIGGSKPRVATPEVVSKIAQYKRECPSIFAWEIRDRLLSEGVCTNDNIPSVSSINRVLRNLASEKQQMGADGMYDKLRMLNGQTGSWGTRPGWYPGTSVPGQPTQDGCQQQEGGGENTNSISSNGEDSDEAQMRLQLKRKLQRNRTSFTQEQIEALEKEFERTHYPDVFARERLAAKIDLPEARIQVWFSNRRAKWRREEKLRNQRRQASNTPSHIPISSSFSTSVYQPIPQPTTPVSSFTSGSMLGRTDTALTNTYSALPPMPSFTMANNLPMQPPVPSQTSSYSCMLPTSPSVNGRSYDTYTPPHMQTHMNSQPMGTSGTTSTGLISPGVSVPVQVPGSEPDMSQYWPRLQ

Test [7] can be described thus: ATG_PXRE_CIS: Attagene CIS-FACTORIAL HepG2 Assay for human Pregnane X Receptor Element (PXRE) (AID 2282957). The settings on record: HepG2 Attagene CIS-FACTORIAL PXRE reporter, mRNA; actives raise or lower the signal. The procedure, abridged:
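Endogenous transcription factor activity in HepG2 was gauged through induction of reporter mRNA driven by a cis-regulating promoter element, sampled 24 h post-treatment. Activity was fitted in both directions against DMSO negative control.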

The nature of test [8]: ATG_RORE_CIS: Attagene CIS-FACTORIAL HepG2 Assay for human RAR-related Orphan Receptor Element (RORE) (AID 2282959). The settings on record: HepG2 Attagene cis-factorial RORE reporter, mRNA; actives raise or lower the signal. The procedure, abridged: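 Cells were HepG2 carrying transfected cis-regulated reporter constructs, dosed for 24 hours. Total RNA was reverse-transcribed and reporter cDNA amplified, fluorescently labeled and sized by capillary electrophoresis. Activity was fitted bidirectionally relative to DMSO.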

The nature of test [9]: ATG_Sox_CIS: Attagene CIS-FACTORIAL HepG2 Assay for human SRY-box transcription factor (SOX) (AID 2282960). To be noted: HepG2 Attagene cis-factorial SOX reporter, mRNA; actives raise or lower the signal. The procedure, abridged: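 Transient MRTU transfection of HepG2; 24 h compound incubation; TriZol RNA, oligo(dT) RT, PCR, 6-FAM primer extension, HpaI cut, CE. Bidirectional fit, DMSO = baseline.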

The target of test [10] is Transcription factor Sp1 (Homo sapiens) (UniProt P08047). The experiment in a line: ATG_Sp1_CIS: Attagene CIS-FACTORIAL HepG2 Assay for human Specificity Protein 1 (Sp1) (AID 2282961). To be noted: HepG2 Sp1 cis-reporter transcription, actives raise or lower the signal. The procedure, abridged: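 Endogenous Sp1 activity was gauged in human liver HepG2 cells bearing transfected reporter units under a cis-regulating promoter. After 24 h dosing, reporter mRNA was quantified by RT-PCR with capillary electrophoresis, and activity fitted bidirectionally versus DMSO.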
Transcription factor Sp1 (Homo sapiens), sequence (P08047 whole entry, looked up): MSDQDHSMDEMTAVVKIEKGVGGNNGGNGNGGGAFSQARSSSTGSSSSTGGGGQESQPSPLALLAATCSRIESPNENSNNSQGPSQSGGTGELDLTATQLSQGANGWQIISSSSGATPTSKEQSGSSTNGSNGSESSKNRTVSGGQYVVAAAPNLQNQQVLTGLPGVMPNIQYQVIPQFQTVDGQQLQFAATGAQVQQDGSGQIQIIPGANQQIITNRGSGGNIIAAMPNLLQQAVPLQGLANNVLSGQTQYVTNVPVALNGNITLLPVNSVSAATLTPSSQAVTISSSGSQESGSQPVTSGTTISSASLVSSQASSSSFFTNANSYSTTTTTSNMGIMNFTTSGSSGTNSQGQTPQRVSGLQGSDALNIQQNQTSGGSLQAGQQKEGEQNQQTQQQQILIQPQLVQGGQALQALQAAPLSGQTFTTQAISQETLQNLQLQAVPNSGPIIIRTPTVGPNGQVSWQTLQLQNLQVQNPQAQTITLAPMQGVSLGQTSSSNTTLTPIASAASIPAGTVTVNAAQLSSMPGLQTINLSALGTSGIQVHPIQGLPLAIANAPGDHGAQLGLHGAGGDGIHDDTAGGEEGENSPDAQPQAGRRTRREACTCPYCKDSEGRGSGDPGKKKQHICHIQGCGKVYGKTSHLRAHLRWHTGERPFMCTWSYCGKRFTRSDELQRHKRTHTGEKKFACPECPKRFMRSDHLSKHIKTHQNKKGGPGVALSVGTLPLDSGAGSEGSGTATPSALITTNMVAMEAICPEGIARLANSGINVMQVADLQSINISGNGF

A short description of test [11]: ATG_SREBP_CIS: Attagene CIS-FACTORIAL HepG2 Assay for human Sterol Regulatory Element Binding (SREBP) (AID 2282962). To be noted: HepG2 Attagene cis-factorial SREBP reporter, mRNA; actives raise or lower the signal. In a few lines:
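Endogenous SREBP activity read as cis-element-driven reporter transcript in transiently transfected HepG2, 24 h post-dosing; quantified via RT-PCR plus capillary electrophoresis of fluorescent fragments. Gain or loss of signal fitted relative to DMSO baseline.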

Test [12] addresses Signal transducer and activator of transcription 3 (Homo sapiens) (UniProt P40763). Briefly: ATG_STAT3_CIS: Attagene CIS-FACTORIAL HepG2 Assay for human Signal Transducer and Activator of Transcription 3 (STAT3) (AID 2282963). The settings on record: HepG2, Attagene cis-factorial STAT3 reporter transcription; actives raise or lower the signal. In a few lines: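 Readout: fluorescent reporter mRNA fragments resolved by capillary electrophoresis. Setup: HepG2 transfected with MRTUs reporting endogenous transcription-factor activity, dosed 24 h. Gain or loss of signal fitted bidirectionally against DMSO control.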

The nature of test [13]: ATG_TA_CIS: Attagene CIS-FACTORIAL HepG2 Assay for human TA Basal Promoter (AID 2282964). To be noted: HepG2 Attagene CIS-factorial TA basal promoter reporter; actives raise or lower the signal. In a few lines:
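Background-control readout: TA basal promoter reporter mRNA, fitted in both directions relative to DMSO. Measured by RT-PCR and capillary electrophoresis 24 hours after treating HepG2 human liver cells transiently carrying multiplexed cis-regulated reporter constructs.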

The nature of test [14]: ATG_TCF_b_cat_CIS: Attagene CIS-FACTORIAL HepG2 Assay for human T-Cell-Factor with beta-catenin (TCF/b-cat) (AID 2282965). The settings on record: HepG2 TCF/beta-catenin cis-reporter transcription, actives raise or lower the signal. The procedure, abridged:
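Cells of the HepG2 line carry transiently transfected reporter units whose promoters respond to endogenous factors. Twenty-four hours post-dosing, reporter mRNA induction is measured by fluorescent RT-PCR and capillary electrophoresis, with DMSO as baseline.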

Test [15] in a line: ATG_TAL_CIS: Attagene CIS-FACTORIAL HepG2 Assay for human TAL Basal Promoter (AID 2282966).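 Also: background control endpoint measuring basal TAL promoter reporter mRNA not a specific factor.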 To be noted: HepG2 Attagene cis-factorial TAL promoter reporter; actives raise or lower the signal. The procedure, abridged: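 Endogenous transcription-factor activity is sensed in HepG2 cells through transfected cis-promoter reporter constructs. After 24 h dosing, reporter transcripts are quantified by RT-PCR and capillary electrophoresis. Gain or loss of signal is fitted relative to DMSO.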

The nature of test [16]: ATG_TGFb_CIS: Attagene CIS-FACTORIAL HepG2 Assay for human Transforming Growth Factor (TGF) (AID 2282967). The settings on record: HepG2 Attagene CIS TGFb reporter, mRNA transcription; actives raise or lower the signal. In a few lines: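 Endogenous TGFB1-linked transcription factor activity read as reporter mRNA via RT-PCR and capillary electrophoresis, 24 h after dosing transiently transfected HepG2 cells. Gain or loss of signal fitted relative to DMSO.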

A short description of test [17]: ATG_VDRE_CIS: Attagene CIS-FACTORIAL HepG2 Assay for human Vitamin D Receptor Element (VDRE) (AID 2282968). The settings on record: HepG2 VDRE cis-reporter transcription, actives raise or lower the signal. In a few lines: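 Transient MRTU transfection of HepG2, 24 h compound exposure. Readout: reporter transcripts via RT-PCR and capillary electrophoresis, fluorescence. Bidirectional fit vs DMSO.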

In test [18] the target is Hypoxia-inducible factor 1-alpha (Homo sapiens) (UniProt Q16665). Briefly: ATG_HIF1a_CIS: Attagene CIS-FACTORIAL HepG2 Assay for human Hypoxia Inducible Factor 1 (HIF1A) (AID 2282951). To be noted: HepG2 Attagene cis-factorial HIF1a reporter transcription; actives raise or lower the signal. In a few lines: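 Measures endogenous transcription-factor activity through cis-regulated reporter mRNA in HepG2. Cells dosed 24 h; transcripts quantified by RT-PCR with 6-FAM-labelled products separated by capillary electrophoresis; DMSO serves as negative control.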
Hypoxia-inducible factor 1-alpha (Homo sapiens), sequence (Q16665 whole entry, looked up): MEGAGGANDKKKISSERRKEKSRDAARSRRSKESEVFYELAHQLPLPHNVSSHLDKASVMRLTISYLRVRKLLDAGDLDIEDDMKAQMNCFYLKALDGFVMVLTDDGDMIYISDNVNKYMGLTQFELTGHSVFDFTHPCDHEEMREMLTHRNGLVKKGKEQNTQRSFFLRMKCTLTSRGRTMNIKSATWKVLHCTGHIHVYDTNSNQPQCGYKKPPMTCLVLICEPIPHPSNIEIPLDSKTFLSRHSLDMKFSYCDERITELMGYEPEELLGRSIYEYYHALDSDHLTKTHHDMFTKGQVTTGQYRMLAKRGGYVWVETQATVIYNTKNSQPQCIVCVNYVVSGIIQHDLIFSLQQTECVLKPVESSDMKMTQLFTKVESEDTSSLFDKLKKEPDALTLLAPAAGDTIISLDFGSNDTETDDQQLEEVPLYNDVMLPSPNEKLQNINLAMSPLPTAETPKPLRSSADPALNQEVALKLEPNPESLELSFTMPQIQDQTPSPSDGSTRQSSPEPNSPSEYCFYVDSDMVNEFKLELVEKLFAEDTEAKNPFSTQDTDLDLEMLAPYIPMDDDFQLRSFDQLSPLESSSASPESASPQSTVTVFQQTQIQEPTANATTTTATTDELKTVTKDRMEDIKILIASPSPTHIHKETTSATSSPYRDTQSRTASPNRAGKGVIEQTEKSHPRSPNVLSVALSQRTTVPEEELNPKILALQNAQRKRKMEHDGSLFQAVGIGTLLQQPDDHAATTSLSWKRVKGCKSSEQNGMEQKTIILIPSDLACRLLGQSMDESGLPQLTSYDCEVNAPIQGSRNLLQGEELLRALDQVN

The nature of test [19]: ATG_PPRE_CIS: Attagene CIS-FACTORIAL HepG2 Assay for human Peroxisome Proliferator-activated Response Element (PPRE) (AID 2282958). The settings on record: HepG2 PPRE cis-element reporter, Attagene transcription factor profiling; actives raise or lower the signal. The procedure, abridged:
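Cells are first transfected transiently with the multiplexed reporter library, then dosed for 24 h. Total RNA is reverse-transcribed, amplified, fluorescently end-labeled and HpaI-cut before capillary electrophoresis; activity is fitted bidirectionally against DMSO controls.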

Where “and” joins values, the source holds several entries; their conditions need not be identical. Equal entries are not always repeated. Calls of active or inactive are those of the source. The calls were made as follows: active = hit-call score of the fitted dose curve at least 0.9, where 1 is the maximum; inactive = score below 0.9.

As usually defined, the AC50 is the midpoint of the concentration-response curve, whichever way the signal moves.

Signal transducer and activator of transcription 3 (Homo sapiens), sequence (P40763 whole entry, looked up, the tested form may be a part): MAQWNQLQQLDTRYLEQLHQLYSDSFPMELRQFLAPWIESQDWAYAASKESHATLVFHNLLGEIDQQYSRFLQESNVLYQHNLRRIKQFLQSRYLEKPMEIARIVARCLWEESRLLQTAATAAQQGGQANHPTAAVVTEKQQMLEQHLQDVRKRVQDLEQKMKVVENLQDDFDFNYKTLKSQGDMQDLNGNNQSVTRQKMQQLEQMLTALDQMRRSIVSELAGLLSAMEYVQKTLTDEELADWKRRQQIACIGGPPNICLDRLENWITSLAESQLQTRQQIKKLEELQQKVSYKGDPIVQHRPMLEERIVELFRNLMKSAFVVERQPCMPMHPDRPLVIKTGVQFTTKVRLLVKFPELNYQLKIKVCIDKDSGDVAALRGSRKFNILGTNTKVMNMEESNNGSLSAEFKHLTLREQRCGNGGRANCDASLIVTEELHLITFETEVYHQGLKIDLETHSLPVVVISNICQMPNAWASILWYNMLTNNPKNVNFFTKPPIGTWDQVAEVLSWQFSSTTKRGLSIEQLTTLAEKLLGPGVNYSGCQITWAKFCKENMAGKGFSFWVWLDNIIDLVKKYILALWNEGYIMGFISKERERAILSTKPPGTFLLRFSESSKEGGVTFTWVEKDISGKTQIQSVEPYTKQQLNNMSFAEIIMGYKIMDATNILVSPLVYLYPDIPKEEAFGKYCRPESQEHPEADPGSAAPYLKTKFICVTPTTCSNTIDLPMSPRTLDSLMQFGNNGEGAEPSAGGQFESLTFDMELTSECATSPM
Heat shock factor protein 1 (Homo sapiens), sequence (Q00613 whole entry, looked up): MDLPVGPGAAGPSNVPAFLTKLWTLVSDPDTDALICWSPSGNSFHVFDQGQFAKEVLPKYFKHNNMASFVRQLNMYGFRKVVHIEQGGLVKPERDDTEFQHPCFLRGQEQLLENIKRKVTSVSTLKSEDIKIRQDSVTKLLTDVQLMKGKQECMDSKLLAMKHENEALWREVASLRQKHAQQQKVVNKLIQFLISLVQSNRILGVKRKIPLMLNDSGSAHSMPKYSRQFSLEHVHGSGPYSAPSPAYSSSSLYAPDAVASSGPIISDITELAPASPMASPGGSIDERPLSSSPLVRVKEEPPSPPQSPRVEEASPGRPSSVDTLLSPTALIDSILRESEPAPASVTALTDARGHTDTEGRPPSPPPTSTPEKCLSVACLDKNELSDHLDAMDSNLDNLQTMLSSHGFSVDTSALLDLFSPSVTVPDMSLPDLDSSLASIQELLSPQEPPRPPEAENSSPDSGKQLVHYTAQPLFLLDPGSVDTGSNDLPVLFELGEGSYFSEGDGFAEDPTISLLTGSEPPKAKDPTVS
Hepatocyte nuclear factor 6 (Homo sapiens), sequence (Q9UBC0 whole entry, looked up): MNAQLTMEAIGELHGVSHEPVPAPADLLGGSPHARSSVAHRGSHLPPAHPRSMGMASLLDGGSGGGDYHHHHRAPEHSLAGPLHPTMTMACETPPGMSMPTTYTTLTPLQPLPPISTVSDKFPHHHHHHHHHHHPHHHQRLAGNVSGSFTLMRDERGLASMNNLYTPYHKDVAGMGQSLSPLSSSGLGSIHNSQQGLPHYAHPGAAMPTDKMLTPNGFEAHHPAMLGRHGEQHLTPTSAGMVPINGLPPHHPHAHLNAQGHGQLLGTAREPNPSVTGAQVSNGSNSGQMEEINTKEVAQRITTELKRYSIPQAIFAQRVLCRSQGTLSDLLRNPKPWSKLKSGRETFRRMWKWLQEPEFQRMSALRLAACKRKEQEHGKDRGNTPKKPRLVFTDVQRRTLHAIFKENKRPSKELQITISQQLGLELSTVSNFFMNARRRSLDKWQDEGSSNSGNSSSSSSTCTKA

For `C[C@]12CC[C@@H](O)C[C@@H]1CC[C@@H]1[C@@H]2CC[C@]2(C)C(=O)CC[C@@H]12`, the compound was called inactive in test [1], in test [2], in test [3], in [4], in test [5] and in test [6]. Moreover, the compound was classed as inactive in test [8], in test [9], in [10], in test [11], in test [12] and in test [13]. Moreover, the result in test [14], in [15], in test [16] and in test [17] was inactive. In addition, the AC50 in test [7] is 6.91 µM (active).
For the compound `CN(C)c1ccc(N=O)cc1`, the result in test [1], in test [18], in test [3], in test [5], in [6] and in test [7] was inactive. Moreover, the compound was classed as inactive in test [19], in [8], in test [9], in [10], in test [11] and in [12]. Besides, the compound was called inactive in [13], in [14], in test [15], in test [16] and in test [17]. In addition, the AC50 in test [4] was 25.4 µM (active).
Turning to `COC(=O)c1cc(Oc2ccc(Cl)cc2Cl)ccc1[N+](=O)[O-]`, the outcome in [1], in test [3], in [4], in test [9], in test [10] and in test [11] was inactive. Also, the call in test [12], in test [14] and in [15] was inactive. Moreover, the AC50 was 21.3 µM (active) in test [18]; 17.9 µM (active) in test [5]; 5.12 µM (active) in [7]; 10.2 µM (active) in test [19]; 16.6 µM (active) in test [8]; 27.1 µM (active) in test [13]. In addition, the AC50 in test [16] is 66.8 µM (active); in test [17], 10.8 µM (active).
On to `O=C1C[C@@H]2OCC=C3CN4CC[C@]56c7ccccc7N1[C@H]5[C@H]2[C@H]3C[C@H]46`, for which the result in [1], in test [2], in [3], in test [4], in test [5] and in test [6] was inactive. The call in test [8], in test [9], in test [10], in test [11], in test [12] and in test [13] was inactive. Also, the compound was classed as inactive in test [14], in [15] and in test [16]. Besides, the AC50 in [7] is 44.6 µM (active) and 10.9 µM (active).
